Screening data from PubChem.
D2 ag-1: activates the human D2 dopamine receptor; HEK293 T-REx D2 cells, calcium flux agonist mode; 340,000 tested, 0.53% active; P14416; activation, % at 2 µM;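 active = activation over 3 SD above normal in the single-dose calcium agonist read, cut at about 30% in these data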
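Agonism scored from kinetic calcium signal (1 read/sec, 180 s) following compound pin transfer, after a 10 s baseline. Cells: HEK293 Trex line expressing inducible D2 receptor coupled to calcium, dye-loaded after overnight culture at 30 C.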
D2 antagonist: antagonists of human D2 dopamine receptor; P14416; HEK293 TREx D2 cells, calcium flux, dopamine EC80; inhibition, % at 10 µM; 340,000 tested, 2% active; in the data active = inhibition above about 30%; inactive = below that, where a call was filed
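Cells plated overnight at 30 C with tetracycline; no-wash calcium dye, 30–90 min RT; 10 s baseline; compound pinned; 180 s read; EC80 dopamine added; another 180 s read.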
D2 ag-2: agonists of human D2 dopamine receptor (beta-arrestin) | P14416 | DiscoveRx PathHunter D2 beta-arrestin, luminescence, 90 min; 100% = 57 uM dopamine signal | activation, % (no concentration beside the values) | 360,000 tested, 0.084% active; in the data active = activation above about 40%; inconclusive = between about 15% and that limit
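DiscoveRx PathHunter D2 beta-arrestin cells (2,100/well) attached overnight, then compound-stimulated 90 min at 37 C in HBSS/10 mM HEPES/0.1% Tween-20 buffer; beta-galactosidase complementation read by luminescence after 1 h at ambient temperature. Dopamine 57 uM final (EC100) as control.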
D2 PAM-1: D2 dopamine receptor (human) potentiation; P14416; HEK293 T-REx D2, calcium flux, EC20 dopamine potentiation; potentiation, % at 10 µM; 340,000 tested, 0.34% active;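 active = potentiation over 3 SD above the plate norm, cut at about 30% in these data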
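Potentiation of an EC20 dopamine calcium response measured kinetically over 180 s, after a preceding 180 s compound-only read flagging agonists. Cells: inducible Hek293 Trex D2 line, 4000/well, cultured overnight at 30 C before dye loading.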
D2 PAM-2: potentiates the human D2 dopamine receptor allosterically; P14416; potentiation, % (test concentration not listed); 360,000 tested, 0.23% active; DiscoveRx D2 beta-arrestin cells, luminescence, 90 min; 100% = 57 uM dopamine signal; in the data active = potentiation above about 50%; inconclusive = mostly about 30% to 49%
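D2 cells co-treated with compound plus 50 nM dopamine (EC20) for 90 min at 37 deg C to detect potentiation. Beta-arrestin recruitment was read as enzyme-fragment luminescence after 1 h at ambient temperature. Full response was set by 57 uM dopamine.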
D3 arrestin ag: confirmation of human D3 dopamine receptor agonists, beta-arrestin. shares compounds with D2 ag-1. DiscoveRx D3 beta-arrestin cells, luminescence, 90 min. Potency, µM (titrated, usually from 76.9 µM), hits mostly activators. 2,300 tested, 4% active; note: nearly all actives have a fitted effect of over 70% in size
Target sequence (P35462 whole entry, looked up): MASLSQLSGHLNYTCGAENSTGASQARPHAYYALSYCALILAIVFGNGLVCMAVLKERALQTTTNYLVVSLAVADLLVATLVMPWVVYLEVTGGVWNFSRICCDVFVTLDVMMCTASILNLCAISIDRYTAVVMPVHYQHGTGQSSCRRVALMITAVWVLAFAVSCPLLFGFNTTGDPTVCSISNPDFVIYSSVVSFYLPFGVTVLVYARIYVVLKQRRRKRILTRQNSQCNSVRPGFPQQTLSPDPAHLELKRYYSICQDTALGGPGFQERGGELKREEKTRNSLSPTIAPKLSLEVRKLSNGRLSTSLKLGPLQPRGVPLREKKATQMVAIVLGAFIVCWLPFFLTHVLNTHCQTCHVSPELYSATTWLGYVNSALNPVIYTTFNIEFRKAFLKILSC
D2 ag-3: counter-screen for D3 agonists: human D2 dopamine receptor agonism; shares compounds with D2 ag-1; DiscoveRx PathHunter D2 beta-arrestin, luminescence, 90 min; response scale: percent relative to full dopamine signal; Potency, µM (doses to about 76.9 µM), hits mostly activators; 2,300 tested, 5.9% active; AID 720507; note: nearly all actives have a fitted effect of over 70% in size
Hits are given with their value. This is a sample that favours compounds with a hit; in the whole collection about 2.4% have one here. Unless noted, calls come from the whole dose curve; as a rule, active = well fitted activation curve with a large enough effect; inconclusive = small, poorly fitted or top-dose-only effect; inactive = flat fitted curve, though single readings scatter.

`COc1ccc(Nc2ccc3c(c2)=NC2(CCCCC2)[N+]=3[O-])cc1` gave D2 ag-1 inactive, D2 antagonist inactive, D2 ag-2 inactive, D2 PAM-1 inactive and D2 PAM-2 inactive.
`CCN(C(=O)c1nn(-c2ccc(OC)cc2)c(=O)c2c1c1ccccc1n2C)c1ccc(OC)cc1` gave D2 ag-1 inactive, D2 antagonist inactive, D2 ag-2 inactive, D2 PAM-1 inactive and D2 PAM-2 inactive.
For COCCN(C(=O)CCC(=O)Nc1cc(C)on1)C(C(=O)NC(C)(C)C)c1ccc(OC)cc1 (stereo not given) the results were D2 ag-1 inactive, D2 antagonist inactive, D2 ag-2 inactive, D2 PAM-1 inactive and D2 PAM-2 inactive.
Screening CCc1ccccc1NC(=S)N1CCN(c2ccccc2F)CC1 returned D2 ag-1 inactive, D2 antagonist inactive, D2 ag-2 inactive, D2 PAM-1 inactive, D2 PAM-2 inactive, D3 arrestin ag inactive and D2 ag-3 inactive.
Screening N#Cc1ccccc1Cn1c(=O)n(CCCC(=O)NCc2ccccc2Cl)c(=O)c2ccccc21 returned D2 ag-1 inactive and D2 PAM-1 inactive.
For N#CCN(C(=O)COC(=O)CCCNC(=O)c1ccc(Cl)cc1)c1ccccc1 the results were D2 ag-1 inactive, D2 antagonist inactive, D2 ag-2 inactive, D2 PAM-1 inactive, D2 PAM-2 inactive, D3 arrestin ag inactive and D2 ag-3 inactive.
`Cc1ccc2sc(N(Cc3cccnc3)C(=O)CCOc3ccccc3)nc2c1C` gave D2 PAM-1 inactive.
CC(C)N(C)C1CCN(S(=O)(=O)c2ccc3[nH]c(=O)ccc3c2)CC1 was read as D2 PAM-1 inactive.
For CCOCCCNC(=O)c1ccc2c(=O)n(CCc3ccc(OC)c(OC)c3)c(=O)[nH]c2c1 the results were D2 ag-1 inactive and D2 PAM-1 inactive.
`COc1ccc(OC)c(NC(=O)C2CCCN(S(=O)(=O)c3c(C)noc3C)C2)c1` (stereo not given) gave D2 ag-1 inactive, D2 antagonist 44, D2 ag-2 inactive, D2 PAM-1 inactive, D2 PAM-2 inactive, D3 arrestin ag inactive and D2 ag-3 inactive.
For CCSC1=N/C(=C\c2ccc3c(c2)OCO3)C(=O)S1 the results were D2 ag-1 inactive, D2 antagonist 30, D2 ag-2 inactive, D2 PAM-1 inactive, D2 PAM-2 inactive, D3 arrestin ag inactive and D2 ag-3 inactive.
For CC(C)(C)OC(=O)N1CCC(c2c(C(=O)Nc3ccc4c(c3)OCO4)cnn2-c2ccc(F)cc2F)CC1 the results were D2 ag-1 inactive and D2 PAM-1 inactive.
